Results reported in PubChem BioAssay (EPA / NIEHS).
Results filed as inconclusive are left out. Activity calls are given as the source filed them. The calls were made as follows, unless noted: active = hit-call score of the fitted dose curve at least 0.9, where 1 is the maximum; inactive = score below 0.9.

Assays:
[1] = molecular target: Peroxisome proliferator-activated receptor gamma (Homo sapiens) (UniProt P37231); assay: OT_PPARg_PPARgSRC1_0480: Odyssey Thera (OT) 8-hour Protein-Complementation Assay for Peroxisome Proliferator-activated Receptor Gamma / SRC-1 Co-activator (AID 2283387; active = hit-call score of the fitted dose curve at least 0.9, where 1 is the maximum;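 also: nuclear to cytoplasmic split Venus YFP fluorescence ratio reporting PPARg SRC-1 interaction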)
Method in brief: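 Protein-fragment complementation in HEK293T: Venus YFP halves (residues 1-158, 159-239, mutated to IFP1/IFP2) fused to PPARg/SRC-1. 8 h exposure; N/C ratio at 488 nm; DMSO negative control.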

[2] = molecular target: Peroxisome proliferator-activated receptor gamma (Homo sapiens) (UniProt P37231); assay: OT_PPARg_PPARgSRC1_1440: Odyssey Thera (OT) 24-hour Protein-Complementation Assay for Peroxisome Proliferator-activated Receptor Gamma/ SRC-1 Co-activator (AID 2283388; active = hit-call score of the fitted dose curve at least 0.9, where 1 is the maximum;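 also: nuclear to cytoplasmic ratio of reconstituted Venus YFP fluorescence in fixed imaged cells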)
Method in brief: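 Transient HEK293T, YFP fragments 1-158/159-239 (mutant IFP1/IFP2) fused to PPARg/SRC-1; 24 h dosing; fix 4% formaldehyde, Draq5; Opera imaging 488/635 nm; N/C ratio, gain vs DMSO.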

[3] = CEETOX_H295R_OHPREG: CeeTox H295R High-throughput Steroidogenesis Assay for OH-Pregnenolone (OHPREG) (AID 2283434); details: actives raise or lower the signal
Method in brief: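 Readout: HPLC-MS/MS of 17alpha-hydroxypregnenolone in medium after 48 h chemical exposure of H295R cells pretreated with forskolin. Values fitted bidirectionally relative to DMSO; chemicals reducing viability to 20–70% were retested after 10-fold dilution.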

[4] = CEETOX_H295R_OHPROG: CeeTox H295R High-throughput Steroidogenesis Assay for OH-Progesterone (OHPROG) (AID 2283435); details: actives raise or lower the signal;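 as to AC50: human adrenal H295R cells primed 48 h with 10 µM forskolin; 17alpha-hydroxyprogesterone secreted into medium measured by HPLC-MS/MS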
Method in brief: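 Steps: seed H295R cells and adhere overnight; stimulate with 10 uM forskolin for 48 h; replace with chemical-containing medium (0.1% DMSO) for 48 h; extract medium with MTBE; quantify 17alpha-hydroxyprogesterone by reverse-phase C18 HPLC-MS/MS against a 7-point curve.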

[5] = CEETOX_H295R_ANDR: CeeTox H295R High-throughput Steroidogenesis Assay for Androstenedione (ANDR) (AID 2283436); details: actives raise or lower the signal;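 also: human H295R adrenal cells exposed for 48 h with androstenedione measured in medium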
Method in brief: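 Steroidogenesis in H295R adrenal cells after 48 h dosing; androstenedione quantified by LC-MS/MS, with DMSO as negative control and baseline for bidirectional curve fitting.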

[6] = CEETOX_H295R_PROG: CeeTox H295R High-throughput Steroidogenesis Assay for Progesterone (PROG) (AID 2283442); details: actives raise or lower the signal;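 as to AC50: human H295R adrenal cells primed with 10 µM forskolin before dosing; progesterone secreted into medium by H295R cells measured by HPLC-MS/MS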
Method in brief: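 Adrenal H295R line, forskolin-stimulated (10 uM, 48 h) before dosing. 48 h exposure, 0.1% DMSO vehicle. Secreted progesterone by reverse-phase HPLC with ESI+ MS/MS quantification; DMSO-normalised bidirectional curve fit.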

[7] = read-out: Tumor necrosis factor receptor superfamily member 6 (Homo sapiens) (UniProt P25445); assay: LTEA_HepaRG_FAS: Life Technologies and Expression Analysis (LTEA) Assay for Fas cell surface death receptor (FAS) using HepaRG (AID 2283447); details: mRNA level, 48 h; actives raise or lower the signal
Method in brief: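 Differentiated human HepaRG cells, pre-cultured 48 h, were exposed in duplicate for 48 h to 8-point half-log concentrations (top 100 uM, 0.5% DMSO) in serum-free induction medium; FAS mRNA measured by qRT-PCR, normalized to ACTB/GAPDH/POLR2A, bidirectional fit versus DMSO.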

[8] = read-out: Fatty acid synthase (Homo sapiens) (UniProt P49327); assay: LTEA_HepaRG_FASN: Life Technologies and Expression Analysis (LTEA) Assay for Fatty Acid Synthase (FASN) using HepaRG (AID 2283448); details: mRNA level, 48 h; actives raise or lower the signal
Method in brief: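 Cells were plated, cultured 48 h, switched to serum-free induction medium, then dosed in duplicate (max 100 uM, half-log dilutions, 0.5% DMSO) for 48 h. RNA was then isolated and FASN quantified by qRT-PCR.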

[9] = read-out: Cyclin D2 (CCND2), CCND2 (gene 894); assay: LTEA_HepaRG_CCND2: Life Technologies and Expression Analysis (LTEA) Assay for Cyclin D2 (CCND2) using HepaRG (AID 2283449); details: mRNA level, 48 h; actives raise or lower the signal;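 also: CCND2 transcript measured by TaqMan qRT-PCR and normalised to three housekeeping genes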
Method in brief: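 In this HepaRG study, an eight-point concentration series (max 100 uM, 0.5% DMSO) is applied for 48 h. CCND2 mRNA change is derived by qRT-PCR normalised to ACTB, GAPDH and POLR2A.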

[10] = read-out: Cyclin Dependent Kinase Inhibitor 1A (CDKN1A), CDKN1A (gene 1026); assay: LTEA_HepaRG_CDKN1A: Life Technologies and Expression Analysis (LTEA) Assay for Cyclin Dependent Kinase Inhibitor 1A (CDKN1A) using HepaRG (AID 2283450); details: mRNA level, 48 h; actives raise or lower the signal
Method in brief: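 Cryopreserved HepaRG cells were plated and cultured 48 h, then switched to serum-free induction medium. Chemicals (eight half-log concentrations, top 100 uM, 0.5% DMSO) were applied for 48 h. Lysates underwent qRT-PCR for CDKN1A with housekeeping normalization.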

[11] = read-out: Cyclin D1 (CCND1), CCND1 (gene 595); assay: LTEA_HepaRG_CCND1: Life Technologies and Expression Analysis (LTEA) Assay for Cyclin D1 (CCND1) using HepaRG (AID 2283451); details: mRNA level, 48 h; actives raise or lower the signal
Method in brief: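 Human liver HepaRG line; 48 h dosing, 8 conc. ≤100 uM, 0.5% DMSO; TaqMan qRT-PCR mRNA, 3 housekeeping genes; bidirectional curve fit vs DMSO.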

[12] = read-out: catalase (CAT), CAT (gene 847); assay: LTEA_HepaRG_CAT: Life Technologies and Expression Analysis (LTEA) Assay for catalase (CAT) using HepaRG (AID 2283452); details: mRNA level, 48 h; actives raise or lower the signal;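 as to AC50: TaqMan qRT-PCR signal normalized to ACTB GAPDH and POLR2A housekeeping genes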
Method in brief: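 Differentiated HepaRG cells in serum-free induction medium were dosed 48 h in duplicate, eight half-log concentrations from 100 uM in 0.5% DMSO. Transcript measured by TaqMan qRT-PCR, normalised to ACTB/GAPDH/POLR2A, fitted bidirectionally against DMSO.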

[13] = read-out: flavin-containing dimethylaniline monooxygenases 3 (FMO3), FMO3 (gene 2328); assay: LTEA_HepaRG_FMO3: Life Technologies and Expression Analysis (LTEA) Assay for flavin-containing dimethylaniline monooxygenases 3 (FMO3) using HepaRG (AID 2283453); details: mRNA level, 48 h; actives raise or lower the signal;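 as to AC50: FMO3 transcript by TaqMan qRT-PCR normalized to ACTB GAPDH and POLR2A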
Method in brief: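 FMO3 transcript quantified by TaqMan qRT-PCR against three housekeeping genes after 48 h chemical exposure of HepaRG cells. Eight-point half-log series, top 100 uM, 0.5% DMSO vehicle; phenobarbital 1mM induction control; up- or down-regulation fitted.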

[14] = read-out: Cytochrome P450 (CYP1A1), CYP1A1 (gene 1543); assay: LTEA_HepaRG_CYP1A1: Life Technologies and Expression Analysis (LTEA) Assay for Cytochrome P450 (CYP1A1) using HepaRG (AID 2283454); details: mRNA level, 48 h; actives raise or lower the signal
Method in brief: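 Induction of CYP1A1 mRNA in a human hepatic cell line was measured 48 h after dosing, with 1 mM phenobarbital as induction positive control and 0.5% DMSO vehicle as baseline for bidirectional curve fitting.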

[15] = CEETOX_H295R_11DCORT: CeeTox H295R High-throughput Steroidogenesis Assay for 11-Deoxycortisol (11DCORT) (AID 2283432); details: actives raise or lower the signal;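 as to AC50: human adrenal H295R cells prestimulated with 10 µM forskolin for 48 h; 11-deoxycortisol secreted into the medium measured by LC-MS/MS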
Method in brief: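 Adrenal carcinoma line H295R, run per OECD 456 with minor changes, was forskolin-stimulated (10 uM, 48 h) before a 48 h chemical exposure at 0.1% DMSO. Secreted 11-deoxycortisol was quantified by HPLC-MS/MS.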

[16] = CEETOX_H295R_CORTIC: CeeTox H295R High-throughput Steroidogenesis Assay for Corticosterone (CORTIC) (AID 2283437); details: actives raise or lower the signal;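 also: corticosterone secreted into medium quantified by mass spectrometry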;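 as to AC50: human H295R adrenal cells prestimulated with forskolin before chemical exposure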
Method in brief: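 Steps: seed H295R, adhere overnight; 10 uM forskolin 48 h; replace with chemical (0.1% DMSO) 48 h; extract medium with MTBE; quantify corticosterone by HPLC-MS/MS; score bidirectionally vs DMSO.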

[17] = CEETOX_H295R_CORTISOL: CeeTox H295R High-throughput Steroidogenesis Assay for Cortisol (AID 2283438); details: actives raise or lower the signal
Method in brief: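 Cortisol synthesis by H295R cells is measured 48 h after chemical dosing, following a 48 h stimulation with 10 uM forskolin. Hormone is extracted and quantified by HPLC-MS/MS, and activity is fitted bidirectionally against the DMSO control.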

[18] = CEETOX_H295R_DOC: CeeTox H295R High-throughput Steroidogenesis Assay for DOC (AID 2283439); details: actives raise or lower the signal
Method in brief: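 Steps: seed H295R, adhere overnight; 10 uM forskolin 48 h; replace with chemical medium (0.1% DMSO) 48 h; collect medium, MTBE extraction, HPLC-MS/MS for DOC. Viability then checked by MTT; cytotoxic chemicals diluted until viability ≥70%.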

[19] = CEETOX_H295R_ESTRADIOL: CeeTox H295R High-throughput Steroidogenesis Assay for Estradiol (AID 2283440); details: actives raise or lower the signal;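 also: estradiol secreted into medium quantified by LC-MS/MS after dansyl derivatisation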
Method in brief: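 Following OECD 456 with minor changes, H295R cells received 10 uM forskolin for 48 h and then test chemical for 48 h. Hormone output was read by HPLC-MS/MS, with cytotoxic concentrations diluted until MTT viability reached ≥70%.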

[20] = CEETOX_H295R_ESTRONE: CeeTox H295R High-throughput Steroidogenesis Assay for Estrone (AID 2283441); details: actives raise or lower the signal
Method in brief: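 Estrone secreted into medium quantified by LC-MS/MS after dansyl chloride derivatization, following 48 h chemical exposure (0.1% DMSO final) of forskolin-prestimulated (10 uM, 48 h) H295R cells; gain or loss fitted against DMSO; MTT viability in same wells.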

Measured: AC50

Peroxisome proliferator-activated receptor gamma (Homo sapiens), sequence (P37231 whole entry, looked up, the tested form may be a part): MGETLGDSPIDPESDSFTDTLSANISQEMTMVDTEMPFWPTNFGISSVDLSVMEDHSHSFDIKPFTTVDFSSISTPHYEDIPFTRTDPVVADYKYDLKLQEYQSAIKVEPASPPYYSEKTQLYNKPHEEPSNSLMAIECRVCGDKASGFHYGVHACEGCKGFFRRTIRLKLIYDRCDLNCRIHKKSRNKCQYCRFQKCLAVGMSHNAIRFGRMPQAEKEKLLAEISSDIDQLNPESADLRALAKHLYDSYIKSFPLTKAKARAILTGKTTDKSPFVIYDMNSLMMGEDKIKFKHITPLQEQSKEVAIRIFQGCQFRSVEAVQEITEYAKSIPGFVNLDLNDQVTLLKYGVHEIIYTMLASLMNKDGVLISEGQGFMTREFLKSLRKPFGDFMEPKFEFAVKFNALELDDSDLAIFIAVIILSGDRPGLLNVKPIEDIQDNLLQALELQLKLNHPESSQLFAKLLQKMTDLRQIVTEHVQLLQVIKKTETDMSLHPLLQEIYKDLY
Fatty acid synthase (Homo sapiens), sequence (P49327 whole entry, looked up): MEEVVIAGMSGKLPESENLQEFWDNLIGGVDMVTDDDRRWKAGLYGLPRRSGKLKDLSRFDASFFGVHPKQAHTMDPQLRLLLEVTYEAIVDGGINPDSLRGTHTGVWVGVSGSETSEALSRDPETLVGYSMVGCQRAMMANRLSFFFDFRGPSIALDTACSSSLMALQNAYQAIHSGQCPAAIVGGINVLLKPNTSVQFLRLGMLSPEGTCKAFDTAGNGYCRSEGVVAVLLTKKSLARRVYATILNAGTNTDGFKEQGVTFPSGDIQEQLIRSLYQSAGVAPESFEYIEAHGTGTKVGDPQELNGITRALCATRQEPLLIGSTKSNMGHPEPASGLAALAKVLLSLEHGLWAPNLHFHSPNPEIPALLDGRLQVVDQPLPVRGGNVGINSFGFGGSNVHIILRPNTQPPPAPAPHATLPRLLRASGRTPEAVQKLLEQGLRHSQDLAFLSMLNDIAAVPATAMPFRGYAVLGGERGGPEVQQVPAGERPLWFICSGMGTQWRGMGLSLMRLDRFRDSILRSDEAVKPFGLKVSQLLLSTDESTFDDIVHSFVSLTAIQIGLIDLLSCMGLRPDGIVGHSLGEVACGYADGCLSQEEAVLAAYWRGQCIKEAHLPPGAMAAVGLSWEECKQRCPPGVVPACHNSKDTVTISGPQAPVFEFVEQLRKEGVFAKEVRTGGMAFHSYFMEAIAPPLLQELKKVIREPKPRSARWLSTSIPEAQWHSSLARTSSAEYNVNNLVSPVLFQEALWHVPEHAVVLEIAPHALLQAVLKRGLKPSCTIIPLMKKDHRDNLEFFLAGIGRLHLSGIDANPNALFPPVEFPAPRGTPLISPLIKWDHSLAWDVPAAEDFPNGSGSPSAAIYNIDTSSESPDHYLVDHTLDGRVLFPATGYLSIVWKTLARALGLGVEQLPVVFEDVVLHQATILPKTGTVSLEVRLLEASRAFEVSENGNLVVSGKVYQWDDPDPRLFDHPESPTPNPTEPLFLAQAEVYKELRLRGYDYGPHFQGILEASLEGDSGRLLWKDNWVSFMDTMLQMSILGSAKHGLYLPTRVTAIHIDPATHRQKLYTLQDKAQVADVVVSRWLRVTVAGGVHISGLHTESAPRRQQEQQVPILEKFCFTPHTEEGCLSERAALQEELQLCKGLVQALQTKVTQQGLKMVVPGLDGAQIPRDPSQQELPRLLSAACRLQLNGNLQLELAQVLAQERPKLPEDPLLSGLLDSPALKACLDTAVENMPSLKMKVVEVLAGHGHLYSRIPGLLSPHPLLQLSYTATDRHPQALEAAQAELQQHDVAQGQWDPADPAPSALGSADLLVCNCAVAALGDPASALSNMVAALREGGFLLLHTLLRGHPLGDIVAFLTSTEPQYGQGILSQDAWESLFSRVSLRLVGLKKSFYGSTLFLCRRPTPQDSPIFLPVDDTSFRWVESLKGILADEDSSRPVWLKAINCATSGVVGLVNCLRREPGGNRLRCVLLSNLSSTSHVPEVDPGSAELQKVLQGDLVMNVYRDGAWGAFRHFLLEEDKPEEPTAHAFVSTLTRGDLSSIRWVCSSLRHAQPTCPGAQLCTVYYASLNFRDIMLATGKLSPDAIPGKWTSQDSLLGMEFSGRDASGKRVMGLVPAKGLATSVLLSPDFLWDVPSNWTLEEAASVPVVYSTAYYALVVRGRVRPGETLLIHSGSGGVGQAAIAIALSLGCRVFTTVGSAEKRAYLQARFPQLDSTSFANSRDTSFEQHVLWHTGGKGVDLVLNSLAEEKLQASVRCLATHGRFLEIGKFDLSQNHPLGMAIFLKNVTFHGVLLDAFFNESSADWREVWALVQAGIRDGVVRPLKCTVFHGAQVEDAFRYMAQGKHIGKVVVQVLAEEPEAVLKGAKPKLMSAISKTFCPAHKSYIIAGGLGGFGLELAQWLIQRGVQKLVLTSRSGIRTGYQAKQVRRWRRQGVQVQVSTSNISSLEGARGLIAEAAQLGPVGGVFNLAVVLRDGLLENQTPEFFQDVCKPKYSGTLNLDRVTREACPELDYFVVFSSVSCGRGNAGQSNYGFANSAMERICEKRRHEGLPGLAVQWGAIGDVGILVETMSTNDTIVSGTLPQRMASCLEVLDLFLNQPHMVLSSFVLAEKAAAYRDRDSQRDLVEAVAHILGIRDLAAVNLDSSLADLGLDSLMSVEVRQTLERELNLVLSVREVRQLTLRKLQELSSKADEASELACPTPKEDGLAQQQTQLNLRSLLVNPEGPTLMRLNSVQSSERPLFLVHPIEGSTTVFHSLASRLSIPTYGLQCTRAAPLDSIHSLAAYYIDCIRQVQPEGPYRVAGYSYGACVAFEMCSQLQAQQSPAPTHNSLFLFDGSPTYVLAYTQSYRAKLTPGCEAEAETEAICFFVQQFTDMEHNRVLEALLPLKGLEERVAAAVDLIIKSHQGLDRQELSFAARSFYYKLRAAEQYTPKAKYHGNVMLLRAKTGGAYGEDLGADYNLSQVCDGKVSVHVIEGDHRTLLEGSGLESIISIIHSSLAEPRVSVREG

CNS(=O)(=O)c1cc(C(=O)N2CCC(CCN3C4CCC3CC(n3c(C)nc5ccccc53)C4)(c3cccc(F)c3)CC2)c(Cl)cc1F (stereo unspecified)
active: [4] 2.65 µM | [5] 3.6 µM | [10] 31 µM | [12] 15.6 µM | [13] 24.2 µM
not listed: [15] | [16] | [17] | [18] | [19] | [20]
inactive: all other assays above

CC[C@H](C)C(=O)O[C@H]1C[C@@H](C)C=C2C=C[C@H](C)[C@H](CC[C@@H]3C[C@@H](O)CC(=O)O3)[C@H]21
active: [15] 2.84 µM | [3] 26 nM | [4] 2.96 µM | [16] 94 nM | [18] 0.641 µM | [8] 12.1 µM | [14] 24.4 µM
not listed: [5]
inactive: all other assays above

O=C(O)c1cccc(N(Cc2cccnc2)c2ccc(OC(F)F)c(OC(F)F)c2)c1
active: [4] 7.82 µM | [8] 81.3 µM | [9] 6.43 nM | [14] 50 µM
not listed: [15] | [16] | [17] | [18] | [19] | [20]
inactive: all other assays above

CN(C)c1ccc(Cc2ccc(N(C)C)cc2)cc1
active: [6] 3.81 µM | [7] 50 µM | [13] 83.1 µM | [14] 13.2 µM
not listed: [5] | [11] | [16] | [19] | [20]
inactive: all other assays above

CCOc1cccc(-n2cc(C(=O)N3CCN(c4cc(C(=O)O)c5ccccc5c4)CC3)nc2-c2ccc(C)cc2)c1
active: [8] 80.5 µM | [12] 31.6 µM | [13] 33.1 µM | [14] 12.3 µM
not listed: [11] | [19] | [20]
inactive: all other assays above

Cc1ccc(O)cc1
not listed: [11] | [14] | [19] | [20]
inactive: all other assays above

CC(C)(O)c1coc(S(=O)(=O)NC(=O)Nc2c3c(cc4c2CCC4)CCC3)c1
active: [4] 10.4 µM | [18] 25.2 µM | [6] 19.4 µM | [14] 50 µM
not listed: [5] | [11] | [19] | [20]
inactive: all other assays above
